According to publication PMC11062922 (Nature Chemical Biology, 2023):
Like-named read-outs stand apart in the source and are kept apart here.

Experiments:
Parameters in all cases: species or system human, MV4-11 + K-562 + COLO205 + SK-N-BE2 + OVCAR-8
[1] = tested on: ACVR2B; conditions: read-out: apparent Kd, compound concentrations: 100 nM and 1000 nM (sheet 'Samples'), n = 1
[2] = tested on: DCTPP1; conditions: read-out: apparent Kd; compound concentrations: 100 nM and 1000 nM (sheet 'Samples'), CATDS: 0.10861575043791701; n = 1
[3] = tested on: EGFR; conditions: read-out: apparent Kd; compound concentrations: 100 nM and 1000 nM (sheet 'Samples'), CATDS: 0.49201381458362498; n = 1
[4] = tested on: EPHA5; conditions: read-out: apparent Kd; compound concentrations: 100 nM and 1000 nM (sheet 'Samples'), CATDS: 0.108805216819128; n = 1
[5] = tested on: EPHB4; conditions: read-out: apparent Kd; compound concentrations: 100 nM and 1000 nM (sheet 'Samples'), CATDS: 0.19010178021007501; n = 1
[6] = tested on: PRKD1; conditions: read-out: apparent Kd; compound concentrations: 100 nM and 1000 nM (sheet 'Samples'), CATDS: 0.12094331971113; n = 1
[7] = tested on: RET; conditions: read-out: apparent Kd; compound concentrations: 100 nM and 1000 nM (sheet 'Samples'), CATDS: 0.16960231572365; n = 1
[8] = tested on: ACVR1B; conditions: read-out: apparent Kd, n = 1
[9] = tested on: DDR1; conditions: read-out: apparent Kd; compound concentrations: 100 nM and 1000 nM (sheet 'Samples'), CATDS: 0.15549636172905901; n = 1
[10] = tested on: JAK2; conditions: read-out: apparent Kd; compound concentrations: 100 nM and 1000 nM (sheet 'Samples'), CATDS: 0.70328815445029103; n = 1
[11] = tested on: MAPK14; conditions: read-out: apparent Kd; compound concentrations: 100 nM and 1000 nM (sheet 'Samples'), CATDS: 0.189242383322658; n = 1
[12] = tested on: NLK; conditions: read-out: apparent Kd; compound concentrations: 100 nM and 1000 nM (sheet 'Samples'), CATDS: 0.152320021786015; n = 1
[13] = tested on: GAK; conditions: read-out: apparent Kd; compound concentrations:100 nM and 1000 nM (sheet 'Samples'); n = 1
[14] = tested on: NQO2; conditions: read-out: apparent Kd; compound concentrations:100 nM and 1000 nM (sheet 'Samples'); n = 1
[15] = tested on: PRKD2; conditions: read-out: apparent Kd; compound concentrations:100 nM and 1000 nM (sheet 'Samples'); n = 1
[16] = tested on: RIPK2; conditions: read-out: apparent Kd; compound concentrations:100 nM and 1000 nM (sheet 'Samples'); n = 1
[17] = tested on: TGFBR1; conditions: read-out: apparent Kd; compound concentrations:100 nM and 1000 nM (sheet 'Samples'); n = 1
[18] = tested on: TGFBR2; conditions: read-out: apparent Kd, n = 1
[19] = tested on: TNIK; conditions: read-out: apparent Kd; compound concentrations:100 nM and 1000 nM (sheet 'Samples'); n = 1
[20] = tested on: ACVR1; conditions: read-out: apparent Kd; compound concentrations: 100 nM and 1000 nM (sheet 'Samples'), CATDS: 9.7395071504851799E-2; n = 1
[21] = tested on: ATM; conditions: read-out: apparent Kd; compound concentrations: 100 nM and 1000 nM (sheet 'Samples'), CATDS: 0.20840274799776901; n = 1
[22] = tested on: CDC42BPG; conditions: read-out: apparent Kd; compound concentrations: 100 nM and 1000 nM (sheet 'Samples'), CATDS: 7.2395541627420706E-2; n = 1
[23] = tested on: CLK1; conditions: read-out: apparent Kd; compound concentrations: 100 nM and 1000 nM (sheet 'Samples'), CATDS: 0.111342996670081; n = 1
[24] = tested on: CLK2; conditions: read-out: apparent Kd; compound concentrations: 100 nM and 1000 nM (sheet 'Samples'), CATDS: 0.14537230764377601; n = 1
[25] = tested on: CLK4; conditions: read-out: apparent Kd; compound concentrations: 100 nM and 1000 nM (sheet 'Samples'), CATDS: 9.3990878908875697E-2; n = 1
[26] = tested on: DDX3X;DDX3Y; conditions: read-out: apparent Kd; compound concentrations: 100 nM and 1000 nM (sheet 'Samples'), CATDS: 7.1763596621612302E-2; n = 1
[27] = tested on: FLT3; conditions: read-out: apparent Kd; compound concentrations: 100 nM and 1000 nM (sheet 'Samples'), CATDS: 0.113809183908987; n = 1
[28] = tested on: RIPK3; conditions: read-out: apparent Kd; compound concentrations: 100 nM and 1000 nM (sheet 'Samples'), CATDS: 7.33471794094432E-2; n = 1
[29] = tested on: SLK; conditions: read-out: apparent Kd; compound concentrations:100 nM and 1000 nM (sheet 'Samples'); n = 1
[30] = tested on: STK10; conditions: read-out: apparent Kd; compound concentrations:100 nM and 1000 nM (sheet 'Samples'); n = 1
[31] = tested on: PRKD3; conditions: read-out: apparent Kd; compound concentrations:100 nM and 1000 nM (sheet 'Samples'); n = 1
[32] = compound concentrations:100 nM and 1000 nM (sheet 'Samples')

COc1cc2ncnc(Nc3cccc(Cl)c3F)c2cc1O[C@H]1CC[C@@]2(CC1)NCCNC2=O [BI00113608]
potency estimated from few doses ([1]; CATDS: 0.10934684571165): 1660 nM | potency estimated from few doses [2]: 1700 nM | potency estimated from few doses [3]: 85.3 nM | potency estimated from few doses [4]: 1690 nM | potency estimated from few doses [5]: 421 nM | potency estimated from few doses [6]: 1220 nM | potency estimated from few doses [7]: 534 nM

Cc1ccc(Nc2ccnc(Nc3ccc(C)c(F)c3)n2)cc1O.Cl [GW582868A]
potency estimated from few doses ([1]; CATDS: 1): 664 nM

COc1ccc(-c2nn3ncccc3c2-c2ccnc(Nc3ccc(F)c(F)c3)n2)cc1 [GW827396X]
potency estimated from few doses ([8]; compound concentrations: 100 nM and 1000 nM (sheet 'Samples'), CATDS: 0.188759897575135): 1020 nM | potency estimated from few doses [9]: 1770 nM | potency estimated from few doses [10]: 73 nM | potency estimated from few doses [11]: 1010 nM | potency estimated from few doses [12]: 1900 nM

c1ccc(-c2n[nH]cc2-c2ccnc(-c3ccc(OCCn4ccnc4)cc3)c2)nc1 [GW711782X]
potency estimated from few doses [8, 32]: 245 nM | potency estimated from few doses [13]: 1350 nM | potency estimated from few doses [14]: 71.1 nM | potency estimated from few doses [15]: 2160 nM | potency estimated from few doses [16]: 801 nM | potency estimated from few doses [17]: 82 nM | potency estimated from few doses [18, 32]: 719 nM | potency estimated from few doses [19]: 873 nM

CCS(=O)(=O)c1ccc(OC)c(Nc2ncc(-c3cccc(C(C)=O)c3)o2)c1 [GW621431X]
potency estimated from few doses [20]: 882 nM | potency estimated from few doses [21]: 232 nM | potency estimated from few doses [22]: 2020 nM | potency estimated from few doses [23]: 661 nM | potency estimated from few doses [24]: 405 nM | potency estimated from few doses [25]: 958 nM | potency estimated from few doses [26]: 2090 nM | potency estimated from few doses [27]: 633 nM | potency estimated from few doses [28]: 1930 nM | potency estimated from few doses ([18]; compound concentrations: 100 nM and 1000 nM (sheet 'Samples'), CATDS: 0.12096887154144): 562 nM

COc1ccc2cc(-c3c(-c4ccncc4)nc(-c4ccc(S(C)=O)cc4C)n3C)ccc2c1 (centres unmarked) [SB-630812]
potency estimated from few doses [8, 32]: 288 nM | potency estimated from few doses [29]: 2250 nM | potency estimated from few doses [30]: 1990 nM

Cc1cccc(-c2nc(C)cc(Nc3ccncc3)n2)n1 [GSK257997A]
potency estimated from few doses [8, 32]: 431 nM | potency estimated from few doses [15]: 408 nM | potency estimated from few doses [31]: 1590 nM | potency estimated from few doses [17]: 75.9 nM
